High-throughput results from PubChem BioAssay.
YB-1 expression = YB-1 expression inhibition; U2OS, qRT-PCR YB-1 vs CDIP delta delta Cp, 16 h; hits give high values; zero = DMSO, each unit about twofold; delta delta Cp (YB-1 minus CDIP) (no concentration beside the values); hit rate 0.37% among 30,000; AID 434959;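 active means delta delta Cp rounded down to an integer at or above 3, about 3 SD of DMSO wells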;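 further: higher means less YB-1 transcript or more CDIP transcript relative to DMSO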
U2OS ROS induce = cancer cell ROS induction; U2OS ROS induction, H2DCF-DA fluorescence; ROS induction (% of piperlongumine), % at 10 µM; hit rate 2% among 46,000; AID 624156; in the data active means ROS induction above about 79%, passing the limit was not always enough
Hits are given with their value; - = inactive; ? = inconclusive; . = not tested or not shown. Compounds with a hit are over-represented: about 2.3% of the library has one in this group of screens.

SMILES	YB-1 expression	U2OS ROS induce
O=C(Nc1ccc(N2CCCCC2)cc1)c1ccncc1	-	87.2
CC(C)NC(=O)Nc1ccc2c(c1)CC(=O)N([C@@H](C)CO)C[C@H](C)[C@H](CN(C)C(=O)Nc1ccc(F)cc1)O2	-	111
CC1(C)CCc2cc(-c3ccn(S(=O)(=O)c4ccc(Cl)cc4)n3)ccc2O1	-	96.4
Cc1noc(C)c1NC(=O)N(C)C[C@@H]1Oc2c(NC(=O)Nc3ccc4c(c3)OCO4)cccc2C(=O)N([C@@H](C)CO)C[C@H]1C	-	115.5
COc1ccc([Si](C)(C)[C@@H]2[C@@H](CCn3cc(CCO)nn3)O[C@]3(C(=O)N(Cc4cccc(N5CCOC5=O)c4)c4ccccc43)[C@H]2C)cc1	-	116
Cc1ccc(C(=O)CSc2nc(C)nc3sc4c(c23)CCCC4)cc1	.	-
C[C@H](CO)N1C[C@H](C)[C@@H](CN(C)Cc2ccc(-c3ccccc3)cc2)Oc2c(NC(=O)CCCCCC(=O)Nc3ccccc3N)cccc2C1=O	-	117
COc1ccc2c(c1)C(=O)/C(=C/c1ccc(N(C)C)cc1)CC2	.	122
COc1ccc(CN(C)C[C@@H]2Oc3ccc(NC(=O)NC4CCCCC4)cc3CC(=O)N([C@@H](C)CO)C[C@@H]2C)cc1	-	-
C[C@@H]1CN([C@H](C)CO)C(=O)c2cc(NC(=O)Nc3ccc(C(F)(F)F)cc3)ccc2O[C@H]1CN(C)C(=O)Nc1ccc2c(c1)OCO2	-	-
COc1ccc2[nH]c3c(=O)n(Cc4ccc(C(=O)NCCc5ccc(C)cc5)cc4)c(=S)[nH]c3c2c1	.	-
CCN1C(=O)/C(=C\c2ccc(N(C)C)cc2Cl)OC1=S	.	929
C[C@H]1CN([C@@H](C)CO)C(=O)c2cccc(NC(=O)Nc3ccccc3)c2O[C@@H]1CN(C)Cc1ccc(Cl)c(Cl)c1	-	89
COc1ccc(CN(C)C[C@@H]2Oc3ccc(NC(=O)Nc4ccc(C(F)(F)F)cc4)cc3CC(=O)N([C@H](C)CO)C[C@@H]2C)cc1	9.7	-
C[C@@H]1CCCCO[C@H](CN(C)C(=O)Nc2cccc3ccccc23)[C@@H](C)CN([C@H](C)CO)C(=O)c2cc(NS(=O)(=O)c3ccc(Cl)cc3)ccc2O1	14.9	88.9
CCCCc1c(-c2ccc(OC)cc2)[nH]c2nccnc12	-	-
c1ccc(COc2c3c(nc4ccccc24)CCCC3)cc1	.	-
COc1ccc(-c2ccc(Nc3ccc(OC(F)(F)F)cc3)nn2)cc1	.	-
Cc1ccccc1NC(=O)C(CC(C)C)N1C(=O)c2ccccc2C1=O (stereo not drawn)	.	-
COc1ccc(NC(=O)C2C=C3C=CC(=O)C=C3OC2=Nc2ccc(C(=O)O)cc2)cc1 (stereo not drawn)	.	-
C[C@@H]1CCCCO[C@H](CN(C)C(=O)CCCN(C)C)[C@@H](C)CN([C@H](C)CO)C(=O)c2cc(NC(=O)NC3CCCCC3)ccc2O1	-	-
CCOC(=O)N1CCN(Cc2cc(=O)oc3ccc(OC)cc23)CC1	.	-
COc1ccc(NC(=O)Nc2cccc3c2O[C@H](CN(C)C(=O)Nc2c(C)noc2C)[C@H](C)CN([C@@H](C)CO)C3=O)cc1	-	-
Cc1ccc(C2CC(=O)n3nc(N)nc3N2)cc1 (stereo not drawn)	.	-
COc1ccc(-c2cc(=O)c3c(O)cc(O)cc3o2)cc1	-	-
SMILES	YB-1 expression	U2OS ROS induce
COc1ccc(NC(=O)N(C)C[C@@H]2Oc3c(cccc3N(C)C)C(=O)N([C@H](C)CO)C[C@H]2C)cc1	-	-
COc1cccc(/C=C2\CC(C)C/C(=C\c3ccccc3OC)C2=O)c1 (stereo not drawn)	.	-
Oc1[nH]c2ccccc2c1C=NCc1ccccc1	.	-
Cc1cc(NC(=O)COc2ccccc2)no1	.	-
O=C(c1ccc2nc3ccccc3c(=O)n2c1)N1CCN(c2ccc(Cl)cc2)CC1	.	-
COCCOC(=O)N1C(=O)[C@@]2(c3cc(C#CCC(C(=O)OC)C(=O)OC)ccc31)[C@H](C(=O)NC[C@H](O)c1ccccc1)[C@H]1C(=O)O[C@H](c3ccccc3)[C@H](c3ccccc3)N1[C@@H]2c1ccc(O)cc1	-	-
Cc1cccc(C)c1NC(=O)COc1ccc2cc(-c3ccccc3)c(=O)oc2c1	.	-
Cc1ccc2nc(Nc3nc(CSc4nnc(C)s4)cc(=O)[nH]3)nc(C)c2c1	.	-
CCc1ccccc1Oc1coc2cc(OC(=O)c3ccccc3F)ccc2c1=O	.	-
CCC(C)OC(=O)C(C)Oc1ccc2c3c(c(=O)oc2c1)CCC3 (stereo not drawn)	.	-
Cc1ccccc1CSC(SCc1ccccc1C)=C(C#N)C(=O)NCc1ccco1	.	-
c1ccc(-c2nc(N3CCCCCC3)c3ccccc3n2)cc1	.	-
C[C@H]1CN([C@@H](C)CO)C(=O)c2cc(NC(=O)Nc3ccc4c(c3)OCO4)ccc2O[C@H]1CN(C)C(=O)Nc1ccc(F)cc1	-	85.9
C[C@@H]1CN([C@H](C)CO)C(=O)c2cccc(NC(=O)CCCCCC(=O)Nc3ccccc3N)c2O[C@@H]1CN(C)Cc1ccc(C(F)(F)F)cc1	-	-
Cn1nnc2cc(NC(=O)NCCO)ccc21	.	-
Cc1cccc(NC2=NS(=O)(=O)c3ccccc3N2)c1	.	-
C[C@H](CO)N1C[C@H](C)[C@H](CN(C)C(=O)Nc2ccc(F)cc2)Oc2ccc(NS(=O)(=O)c3ccc(Cl)cc3)cc2CC1=O	-	89
CC1CCCC2OC2C(=O)c2c(O)cc(O)cc2CC(=O)O1 (stereo not drawn)	-	-
CCCNC(=O)CSc1c(-c2ccccc2)c2cc(Cl)ccc2[nH]c1=O	.	-
O=C(Cn1c(-c2cccs2)cc2ccccc21)N1CCCCC1	.	-
CCN1CCCC1CNC(=O)c1ccc2c(=O)n3c(nc2c1)CCCCC3 (stereo not drawn)	.	-
N#Cc1c(C(F)(F)F)cc(-c2cccs2)nc1SCC(=O)Nc1c(F)cccc1F	.	-
O=C1C2CC=CCC2C(=O)N1Cc1ccccc1 (stereo not drawn)	.	-
C[C@H]1CN([C@@H](C)CO)C(=O)c2cc(NC(=O)C3CCCCC3)ccc2O[C@@H]1CN(C)Cc1ccc(-c2ccccc2)cc1	-	?
C[C@@H]1CN([C@@H](C)CO)C(=O)c2cccc(NC(=O)Nc3ccccc3)c2O[C@@H]1CN(C)Cc1ccc(Oc2ccccc2)cc1	-	87
SMILES	YB-1 expression	U2OS ROS induce
COc1ccc(S(=O)(=O)N(C)C[C@H]2Oc3ccc(NC(=O)Nc4ccccc4)cc3CC(=O)N([C@H](C)CO)C[C@H]2C)cc1	-	-
Cc1cc(C)c2c(-n3cccc3)c(C(=O)N3CCC(C)CC3)sc2n1	.	-
C[C@@H]1CN([C@@H](C)CO)C(=O)c2cccc(NC(=O)C3CC3)c2O[C@@H]1CN(C)C(=O)Nc1ccc2c(c1)OCO2	3.7	-
COC(=O)c1ccc([C@@H]2C=C(C(=O)N3CCN(Cc4ccc5c(c4)OCO5)CC3)O[C@H](OCc3ccc(CO)cc3)C2)cc1	-	100
COc1cc(NC(=O)c2ccc(CSC3CCCCC3)cc2)cc(OC)c1OC	.	135.1
CC1CCc2sc3ncnc(NCCN4CCOCC4)c3c2C1 (stereo not drawn)	.	80
Cc1sc2ncn(CC(=O)Nc3ccc(Oc4ccccc4)cc3)c(=O)c2c1C	.	-
CC1C/C(=C/c2cccn2C)C(=O)/C(=C/c2cccn2C)C1 (stereo not drawn)	.	260.8
Cc1cc(C(=O)Nc2cccc3c2O[C@H](CN(C)Cc2ccc(C(=O)Nc4ccccc4N)cc2)[C@@H](C)CN([C@H](C)CO)C3=O)n(C)n1	-	130
CCOC(=O)c1c(NC(C)=O)nc(SC)n1Cc1ccco1	.	-
CCCc1nnc(N(Cc2ccc(Cl)cc2)C(=O)c2ccc(C)cc2)s1	.	-
